Screening results from PubChem BioAssay.
RORg inh: blocks mouse ROR gamma transcriptional activity; P51450; Drosophila S2 Gal4-RORgamma UAS-luciferase reporter, 20 h; Potency, µM (top dose mostly 53.6 µM), without a hit: at the highest dose activity change, negative = inhibition, usual class: inhibitors; hit rate 5.4% among 310,000; AID 2551; note: potency is the fitted concentration of half-maximal effect; nearly all actives have a fitted effect of over 60% in size
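Luciferase reporter read in Schneider cells carrying Gal4-RORγ (mouse) and UAS-Photinus luciferase; cells given compound 1 h before 700 uM copper sulfate induction, then incubated 20 h at ambient temperature.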
ELG1 DNA repair: blocks ELG1-dependent DNA repair in HEK293T cells | Potency, µM (top dose mostly 46.1 µM), inactives show at the highest dose activity change, negative = inhibition, hits mostly inhibitors | HEK293T ELG1-luciferase reporter, luminescence, 16 h; DNA damage induced by 5-fluorouridine | hit rate 2.3% among 330,000; note: potency is the fitted concentration of half-maximal effect; nearly all actives have a fitted effect of over 55% in size
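Cells (2,000 per well) received 5-fluorouridine plus test compound or DMSO and were incubated 16 hr at 37 °C, 5% CO2. Luciferase activity was read by luminescence 30 min after ONE-Glo addition; signal suppression marked inhibition of damage-induced ELG1 function.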
FBPA coupling cs: counter-screen for Giardia aldolase inhibitors: coupling enzyme system; AID 2472; hit rate 0.67% among 290,000; activity change, negative = inhibition, % at 58.2 µM, hits read low; coupling enzyme system counterscreen, AmpLite Red fluorescence; in the data active = activity change below about -30%
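Activity here indicates interference with the coupling reaction, not aldolase inhibition. Compounds at 57.5 uM final met coupling enzymes for 10 min at RT; substrate and AmpLite Red detection followed, with a 525/598 nm fluorescence read after 20 min.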
TSHR antag: human thyrotropin receptor antagonism. P16473. TSHR-expressing cells, TSH-stimulated cAMP HTRF, 2 h; hits give low values. activity change, negative = inhibition, % at 11.5 µM. hit rate 0.2% among 330,000;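 active = activity change below a set negative limit, meaning inhibition stronger than a set level, cut at about -70% in these data; inconclusive = activity change between two set negative limits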
Target sequence (P16473 whole entry, looked up): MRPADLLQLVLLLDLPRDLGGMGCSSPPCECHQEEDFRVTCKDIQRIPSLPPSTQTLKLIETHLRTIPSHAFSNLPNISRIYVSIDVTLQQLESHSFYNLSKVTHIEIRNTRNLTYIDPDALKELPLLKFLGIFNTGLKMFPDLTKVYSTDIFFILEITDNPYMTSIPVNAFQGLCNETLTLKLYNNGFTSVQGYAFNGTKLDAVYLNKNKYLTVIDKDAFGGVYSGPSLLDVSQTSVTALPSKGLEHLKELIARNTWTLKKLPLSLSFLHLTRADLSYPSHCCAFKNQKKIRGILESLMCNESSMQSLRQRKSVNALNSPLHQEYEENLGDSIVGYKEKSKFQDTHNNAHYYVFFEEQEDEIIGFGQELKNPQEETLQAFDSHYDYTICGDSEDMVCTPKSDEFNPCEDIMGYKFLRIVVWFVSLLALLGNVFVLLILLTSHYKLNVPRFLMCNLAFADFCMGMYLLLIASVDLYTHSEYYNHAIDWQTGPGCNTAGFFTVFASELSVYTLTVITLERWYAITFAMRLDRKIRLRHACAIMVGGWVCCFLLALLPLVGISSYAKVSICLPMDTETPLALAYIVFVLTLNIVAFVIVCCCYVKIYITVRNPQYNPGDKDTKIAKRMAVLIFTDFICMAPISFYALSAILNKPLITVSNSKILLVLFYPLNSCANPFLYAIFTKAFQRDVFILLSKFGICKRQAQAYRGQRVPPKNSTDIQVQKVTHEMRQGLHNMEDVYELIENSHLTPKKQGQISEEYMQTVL
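Inhibition of cAMP made by TSHR-expressing cells under TSH stimulation (4nM final, EC80; 2 h, 37 deg C) is quantified with a one-step lysis HTRF kit, anti-cAMP cryptate versus cAMP-d2.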
VP16 counter: Gal4-VP16 reporter inhibition counter-screen. Drosophila S2 Gal4-VP16 UAS-luciferase, luminescence, 20 h. Potency, µM (titrated, usually from 53.6 µM), without a hit: at the top dose activity, negative = inhibition, most hits filed as inhibitors. AID 2546. hit rate 3.5% among 310,000;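 note: Gal4-VP16 expression switched on by copper sulfate through the metallothionein promoter; potency is the fitted concentration of half-maximal effect; nearly all actives have a fitted effect of over 50% in size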
* hit, by the source's call; ? = inconclusive; · = not tested or not shown; [ ] = dose if it differs, or a comment. Compounds with a hit are over-represented: about 8% of the library has one in this group of screens. Unless noted, calls come from the whole dose curve; as a rule, active = well fitted curve in the direction sought with a large enough effect; inconclusive = small, poorly fitted or top-dose-only effect, or another doubt; inactive = no such curve, though single readings can be large; an effect the other way counts as inactive or inconclusive. % is set by controls: 0 for no effect and ±100 for the full control effect.

SMILES | RORg inh | ELG1 DNA repair | FBPA coupling cs | TSHR antag | VP16 counter
CCCCNc1c(-c2cccc(-c3cc(C(C)=O)cs3)c2)nc2ccc(C)cn12 | · | ? | · | -27.5 | ·
COc1ccccc1N1CCN(C2=NS(=O)(=O)c3ccccc32)CC1 | -6.1% | 4.9% | 5.4 | -0.8 | -1.1%
O=S(=O)(NC(=S)c1ccccc1)c1ccc(F)cc1 | 11.2µM* | -16.1% | 11.3 | 17.1 | ?
O=C(NCc1cccs1)c1cc(S(=O)(=O)N2CCOCC2)c(Cl)cc1Cl | -3.0% | -16.8% | 1.3 | -27.6 | 4.4%
O=C(O)c1cc2ccccc2c(Cc2cc3ccccc3c(C(=O)O)c2O)c1O (tested in a mixture with another compound) | -7.7%[16.9 µM] | · | -0.3 | · | -14.5%[17 µM]
CC(C)C(=O)N(Nc1nc2ccccc2s1)C(=O)C(C)C | 3.3% | 10.0% | -0.4 | 8.2 | -15.2%
Cc1ccc(N2C(=O)CC(Sc3ccccc3C(=O)O)C2=O)cc1 (stereo unspecified) | -16.3%[10 µM] | -0.3% | 3.7 | 12.8 | ?
Cc1ccc(C)c(CNS(=O)(=O)c2c(C(=O)N3CCCC3)c(C)n(C)c2C)c1 | -0.9% | 5.0% | 1.6 | -3.3 | -3.5%
Cc1cc(C(=O)N/N=C/c2cccn2C)n[nH]1 | 15.4% | ? | 0.8 | 13.8 | -0.3%
C=C(C)CNC(=S)N/N=C(\C)c1ccc(OC)cc1 | 2.24µM* | 4.7% | 0.5 | 4.3 | 5.01µM*
N#CC1=C(S)N=C(N)C(c2nc(-c3ccccc3)cs2)C12CCCCC2 (stereo unspecified) | 10µM* | ? | 0.5 | 2.2 | ?
O=C(O)c1cc(S(=O)(=O)N2CCN(C(c3ccccc3)c3ccccc3)CC2)ccc1Cl | -26.9% | -3.8% | 12.6 | -7.4 | 2.8%
O=C(Cc1cccs1)N/N=C\c1ccc([N+](=O)[O-])s1 | ? | 14.6µM* | -4.0 | -7.8 | ?
COc1cccc(/C=N/n2c(C)nc3ccccc32)c1OC | 3.16µM* | ? | -0.6 | -26.2 | 8.91µM*
CCN(CC)S(=O)(=O)c1ccc(C)c(NC(=S)N2CCN(C/C=C/c3ccccc3)CC2)c1 | 12.6µM* | 11.6µM* | 1.8 | -14.3 | ?
CCc1ccc(NC(=O)C2=CC(c3ccc(OC)c(OC)c3)=NS(=O)(=O)N2C)cc1 | ? | 13µM* | -3.5 | -13.5 | -24.6%
CC(C)NC(=O)CN(C(=O)CCC(=O)Nc1nccs1)c1ccc(C(C)C)cc1 | 19.9% | -1.5% | -1.6 | 0.0 | 1.4%
O=C(COC(=O)c1cccs1)NCc1ccco1 | 20.3%[10 µM] | 7.0% | 3.7 | -4.5 | -1.3%
CCSc1nnc(NC(=O)CSc2nccn2-c2cccc(C)c2)s1 | 11.2µM* | -0.9% | -1.2 | -5.5 | ?
COc1ccc(NC(=O)C(=O)Nc2cccc3cccnc23)cc1OC | 1.78µM* | 4.0% | 0.7 | 12.3 | 2.82µM*
Cc1cc(C)cc(NC(=O)COC(=O)CC2CCCC2)c1 | · | 1.9% | · | 4.9 | ·
COC(=O)c1sccc1NC(=S)NCc1ccc(Cl)cc1 | 0.794µM* | -25.1% | -1.9 | -20.4 | 1.26µM*
O=C(O)C1Nc2c(C(=O)N3CCOCC3)cccc2C2C=CCC12 (stereo unspecified) | -32.5% | -6.1% | -33.7* | 7.5 | -23.1%
CCOC(=O)c1c(NC(=S)Nc2ccccc2)sc2c1CCN(CCc1ccccc1)C2 | -7.6% | 12.6% | -8.4 | -6.3 | 1.1%
CC(C)COc1ccc(-c2nnc(-c3ccco3)o2)cc1 | ? | ? | -6.2 | -5.5 | ?
SMILES | RORg inh | ELG1 DNA repair | FBPA coupling cs | TSHR antag | VP16 counter
CCCC(=O)NC(=S)Nc1cccc(Cl)c1N1CCCC1 | 1.26µM* | -7.6% | -1.7 | -18.5 | 7.08µM*
CCOc1ccc(CN2C(=O)CC(=O)N(S(=O)(=O)c3ccc(OCC)cc3)C2=O)cc1 | -1.5% | 2.3% | 4.9 | -0.3 | -1.3%
CCCCC1=NN(C(=O)c2ccco2)C(O)(C(F)(F)F)C1 (stereo unspecified) | 6.31µM* | -4.3% | 0.5 | -1.8 | 17.8µM*
COc1ccccc1OCCNC(=O)c1cc(C2CC2)nc2c1cnn2C(C)C | · | 12.6µM* | · | -7.1 | ·
CCCNC(=O)OC[C@@H]1O[C@H](CCO/N=C\[C@@H](C)[C@H](OCc2ccccc2)C(C)C)C=C[C@@H]1Oc1ccc(OC)cc1 | 13.7%[10 µM] | · | -2.4 | · | 2.8%[10 µM]
CCCN1C/C(=C/c2ccc3c(c2)OCO3)C(=O)/C(=C/c2ccc3c(c2)OCO3)C1 | -6.2% | 23.1µM* | 1.2 | 8.2 | 1.5%
Cc1cccc(OCC(=O)NCCCNC(=O)c2ccc(C)nc2)c1 | 30.6% | 1.8% | 1.5 | 7.4 | 3.3%
O=C(Cc1ccc(-c2ccccc2)cc1)Nc1ccccn1 | -17.0% | ? | 1.1 | -24.1 | 1.7%
O=C(c1ccco1)N1CCC2(CCCN(c3ccccn3)C2)CC1 | 2.6% | · | 2.0 | · | 9.9%
CN(C(=O)CSc1nc2ccccc2n1C)C1CCS(=O)(=O)C1 (stereo unspecified) | · | ? | · | -4.5 | ·
CCOC(=O)CSc1nc2c(sc(=S)n2-c2ccc(OCC)cc2)c(=O)[nH]1 | -1.9% | 20.6µM* | 0.4 | -4.9 | -10.2%
CCCC[C@@H]1C[C@H]1C(NC(=O)c1ccccc1)c1ccccc1C(F)(F)F (stereo partly specified) | ? | · | -2.3 | · | -7.1%
O=C(CCc1ccccc1)NC(=S)Nc1ccccc1[N+](=O)[O-] | 10µM* | 10.2% | -2.3 | 18.6 | 11.2µM*
Cn1c(-c2ccccc2)n[nH]c1=S | ? | -0.8% | 3.7 | -1.9 | -8.6%
CC(=O)Oc1c(-c2ccc(Br)o2)oc2ccccc2c1=O | 7.08µM* | 1.1% | 1.6 | 13.4 | 7.08µM*
CN(Cc1ccccc1)C(=O)COC(=O)CN1C(=O)c2ccccc2C1=O | · | 6.6% | · | · | ·
CCOC(=O)c1[nH]c2ccc(F)cc2c1NC(=O)c1cc(OC)c(OC)c(OC)c1 | 2.8% | 7.31µM* | -9.9 | 8.2 | 0.9%
CCOC(=O)Cn1c(=NC(=O)c2cc(-c3cccs3)nc3ccccc23)sc2cc(S(N)(=O)=O)ccc21 | 15.8µM* | ? | 0.4 | 0.7 | 11.2µM*
CC(NCc1ccc(-c2ccccc2)cc1)C(O)c1ccccc1 (stereo unspecified) | ? | -28.8% | 5.7 | 0.3 | 2.82µM*
C/C(CC(=O)N1CCN(C=O)CC1)=N\NC(=O)c1ccc([N+](=O)[O-])cc1 | 8.91µM* | 0.6% | 2.0 | -8.9 | ?
CCOC(=O)Cc1nc2ccccc2o1 | 12.9% | ? | 1.7 | -0.4 | -3.7%
O=C(NCCc1ccccc1)c1ccc2nc(-c3ccco3)c(-c3ccco3)nc2c1 | -26.6% | ? | -36.6* | 8.7 | -5.0%
COCCn1c(CN(C)Cc2ccccc2)nc2c1c(=O)n(C)c(=O)n2C | 18.0% | ? | 2.6 | 24.3 | -10.1%
Clc1ccc(/C=C/c2nc3ccccc3[nH]2)c(Cl)c1 | ? | ? | -4.9 | -18.0 | 7.08µM*
CC(C)(C)OC(=O)NCCCC[C@H](NC(=O)c1nc[nH]c1C(=O)N1CCN(c2ccccc2)CC1)C(=O)OC(C)(C)C | 12.6µM* | 20.6µM* | 1.0 | -4.6 | ?
